Targets with a hit are over-represented here; the source holds about 7,900 in all. About 0.6% of all pairs of compound and target were hits.
Tests used:
Assay in all cases: log2 fold change, soluble protein after heating vs DMSO (PISA); higher = thermal stabilisation; K562 cells, 10 uM, 30 min; active = over 0.2 and 3.5 SD of the protein, either way, in both replicates (recomputed)
[1] = compound: CON(C)C(=O)N1N=C(c2cc(F)ccc2F)S[C@@]1(CCCN)c1ccccc1 [filanesib]
Procedure, shortened: (§1)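 K562 cells at 2×10^6 cells/mL were treated with 10 μM compound for 30 min. Aliquots were heated for 3 min across 48°C-58°C, pooled, and extracted in PBS with 0.5% NP-40 at 4°C; soluble protein was the supernatant after 21,000xg for 90 min. Soluble protein was quantified by TMTpro 16plex LC-MS/MS with channel sums equalised, and reported as log2 fold change in thermal stability against DMSO controls, with values from duplicates.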

[2] = compound: CS(=O)(=O)c1ccc(-c2cnc(N)c(C(=O)Nc3ccccc3)n2)cc1
Procedure, shortened: as §1

[3] = compound: CS(=O)(=O)N1CCN(Cc2cc3nc(-c4cccc5[nH]ncc45)nc(N4CCOCC4)c3s2)CC1 [pictilisib]
Procedure, shortened: as §1

[4] = compound: C[C@@H]1COCCN1C2=NC(=NC(=C2)C3(CC3)S(=O)(=O)C)C4=C5C=CNC5=CC=C4
Procedure, shortened: as §1

[5] = compound: Cc1cc(Nc2cc(CN3CCOCC3)c3nc(C)c(Cc4ccc(Cl)cc4F)n3n2)n[nH]1 [gandotinib]
Procedure, shortened: as §1

[6] = compound: COC1=CC=C(C=C1)CN2C=CC3=C2C=C(C=C3)C(=O)NO
Procedure, shortened: as §1

[7] = compound: CO[C@H]1C[C@@H]2CC[C@@H](C)[C@@](O)(O2)C(=O)C(=O)N2CCCC[C@H]2C(=O)O[C@H]([C@H](C)C[C@@H]2CC[C@H](n3cnnn3)[C@H](OC)C2)CC(=O)[C@H](C)/C=C(\C)[C@@H](O)[C@@H](OC)C(=O)[C@H](C)C[C@H](C)/C=C/C=C/C=C/1C [zotarolimus]
Procedure, shortened: as §1

[8] = compound: COc1cc(C(=O)O)ccc1NC(=O)[C@@H]1N[C@@H](CC(C)(C)C)[C@](C#N)(c2ccc(Cl)cc2F)[C@H]1c1cccc(Cl)c1F [idasanutlin]
Procedure, shortened: as §1

[9] = compound: C[C@@H](Oc1cc(-c2cnn(C3CCNCC3)c2)cnc1N)c1c(Cl)ccc(F)c1Cl [crizotinib]
Procedure, shortened: as §1

[10] = compound: C[C@H](C1=CC=C(C=C1)C(=O)NC2=C3C=CNC3=NC=C2)N
Procedure, shortened: as §1

[11] = compound: C[C@H](Nc1ncnc2nc[nH]c12)c1cc2cccc(Cl)c2c(=O)n1-c1ccccc1 [duvelisib]
Procedure, shortened: as §1

[12] = compound: Cc1cc(Nc2cc(N3CCN(C)CC3)nc(Sc3ccc(NC(=O)C4CC4)cc3)n2)n[nH]1 [tozasertib]
Procedure, shortened: as §1

[13] = compound: Cc1cc(SCc2sc(-c3ccc(C(F)(F)F)cc3)nc2C)ccc1OCC(=O)O
Procedure, shortened: as §1

[14] = compound: Cc1ccc(-n2nc(C(C)(C)C)cc2NC(=O)Nc2ccc(OCCN3CCOCC3)c3ccccc23)cc1 [doramapimod]
Procedure, shortened: as §1

[15] = compound: Cc1ccc(C(=O)N(CCCN)[C@@H](c2nc3cc(Cl)ccc3c(=O)n2Cc2ccccc2)C(C)C)cc1 [ispinesib]
Procedure, shortened: as §1

[16] = compound: COc1cc(Nc2ncc3c(n2)-c2ccc(Cl)cc2C(c2c(F)cccc2OC)=NC3)ccc1C(=O)O [alisertib]
Procedure, shortened: as §1

[17] = compound: COc1cc2nc(-c3cc(F)ccc3O)nc(N[C@@H]3CNC[C@H]3C(C)(C)O)c2cc1OC
Procedure, shortened: as §1

[18] = compound: COc1cc2ncnc(Nc3ccc(F)c(Cl)c3)c2cc1OCCCN1CCOCC1 [gefitinib]
Procedure, shortened: as §1

[19] = compound: COc1cccc2cc(-c3nc([C@H]4CC[C@H](C(=O)O)CC4)n4ncnc(N)c34)[nH]c12
Procedure, shortened: as §1

[20] = compound: CS(=O)(=O)CCNCc1ccc(-c2ccc3ncnc(Nc4ccc(OCc5cccc(F)c5)c(Cl)c4)c3c2)o1 [lapatinib]
Procedure, shortened: as §1

Measured: log2 fold change

DHPS (UniProt M0R1T2)
inactive: [1] -0.057 | [2] -0.152

DDB1 isoform 2 (UniProt Q16531)
inactive: [1] 0.077 | [3] 0.094 | [2] 0.009 | [4] 0.118 | [5] -0.228

FAM117B (UniProt Q6P1L5)
UniProt Q6P1L5, sequence (Q6P1L5 whole entry, looked up): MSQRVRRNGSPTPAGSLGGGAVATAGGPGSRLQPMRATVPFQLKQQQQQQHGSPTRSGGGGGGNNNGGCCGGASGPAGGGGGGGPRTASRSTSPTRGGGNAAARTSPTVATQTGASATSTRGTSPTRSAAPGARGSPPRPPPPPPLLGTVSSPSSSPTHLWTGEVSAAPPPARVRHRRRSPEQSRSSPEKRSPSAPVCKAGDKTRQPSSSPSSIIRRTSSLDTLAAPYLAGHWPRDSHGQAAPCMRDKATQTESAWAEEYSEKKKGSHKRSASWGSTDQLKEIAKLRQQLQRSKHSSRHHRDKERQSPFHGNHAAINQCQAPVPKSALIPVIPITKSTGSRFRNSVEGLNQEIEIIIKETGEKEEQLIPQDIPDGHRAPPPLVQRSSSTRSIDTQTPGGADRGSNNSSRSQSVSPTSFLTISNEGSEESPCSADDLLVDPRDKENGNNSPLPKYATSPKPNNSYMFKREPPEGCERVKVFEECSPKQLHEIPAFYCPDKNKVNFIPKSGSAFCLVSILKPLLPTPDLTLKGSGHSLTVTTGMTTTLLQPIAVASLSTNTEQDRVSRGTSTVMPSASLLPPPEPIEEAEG
inactive: [6] 0.053 | [7] 0.007 | [8] -0.062 | [3] 0.208 | [9] 0.563 | [4] 0.007 | [10] -0.021 | [11] -0.381 | [5] -0.164 | [12] -0.175 | [13] 0.257 | [14] 0.21 | [15] -0.057

FADS1 (UniProt F5GYH4)
inactive: [6] -0.373 | [9] -0.079 | [12] -0.262 | [14] 0.106

DOLPP1 (UniProt Q86YN1)
UniProt Q86YN1, sequence (Q86YN1 whole entry, looked up): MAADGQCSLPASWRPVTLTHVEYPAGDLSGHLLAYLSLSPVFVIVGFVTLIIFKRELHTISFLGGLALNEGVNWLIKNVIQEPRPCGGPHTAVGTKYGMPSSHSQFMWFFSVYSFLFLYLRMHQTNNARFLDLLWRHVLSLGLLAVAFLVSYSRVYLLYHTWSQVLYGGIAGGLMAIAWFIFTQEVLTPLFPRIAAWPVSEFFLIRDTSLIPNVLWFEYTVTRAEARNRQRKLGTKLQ
active: [15] 0.358
inactive: [6] -0.05 | [7] -0.003 | [8] -0.043 | [16] -0.022 | [17] 0.129 | [18] 0.013 | [19] 0.011 | [20] -0.07 | [9] -0.082 | [10] -0.135 | [12] 0.038 | [14] -0.026

DEGS1 (UniProt O15121)
UniProt O15121, sequence (O15121 whole entry, looked up): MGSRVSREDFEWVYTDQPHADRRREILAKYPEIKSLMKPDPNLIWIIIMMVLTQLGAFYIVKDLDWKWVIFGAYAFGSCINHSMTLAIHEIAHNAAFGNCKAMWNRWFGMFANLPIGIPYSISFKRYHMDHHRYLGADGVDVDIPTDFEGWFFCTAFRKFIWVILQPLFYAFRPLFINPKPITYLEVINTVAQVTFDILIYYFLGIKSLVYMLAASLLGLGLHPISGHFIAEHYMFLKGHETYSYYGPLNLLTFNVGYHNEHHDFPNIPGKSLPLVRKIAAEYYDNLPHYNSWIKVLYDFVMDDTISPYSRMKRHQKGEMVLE
inactive: [1] -0.048 | [7] 0.027 | [8] 0.039 | [16] 0.028 | [17] -0.013 | [18] -0.002 | [19] -0.018 | [20] -0.034 | [3] 0 | [2] 0.064 | [4] 0.062 | [10] -0.047 | [11] -0.017 | [5] 0.138 | [12] -0.07 | [13] -0.078

EHBP1 (UniProt Q8NDI1)
inactive: [7] -0.02 | [8] 0.031 | [16] 0.025 | [19] 0.086 | [3] 0.057 | [10] 0.158 | [5] 0.015 | [12] 0.043

EDRF1 (UniProt Q3B7T1)
inactive: [1] 0.052 | [16] -0.033 | [19] 0.044 | [3] 0.244 | [2] 0.024 | [4] 0.055 | [10] -0.008 | [11] 0.129 | [5] 0.098 | [13] 0.134 | [15] -0.24
active: [7] 0.419

EEF2K (UniProt O00418)
UniProt O00418, sequence (O00418 whole entry, looked up): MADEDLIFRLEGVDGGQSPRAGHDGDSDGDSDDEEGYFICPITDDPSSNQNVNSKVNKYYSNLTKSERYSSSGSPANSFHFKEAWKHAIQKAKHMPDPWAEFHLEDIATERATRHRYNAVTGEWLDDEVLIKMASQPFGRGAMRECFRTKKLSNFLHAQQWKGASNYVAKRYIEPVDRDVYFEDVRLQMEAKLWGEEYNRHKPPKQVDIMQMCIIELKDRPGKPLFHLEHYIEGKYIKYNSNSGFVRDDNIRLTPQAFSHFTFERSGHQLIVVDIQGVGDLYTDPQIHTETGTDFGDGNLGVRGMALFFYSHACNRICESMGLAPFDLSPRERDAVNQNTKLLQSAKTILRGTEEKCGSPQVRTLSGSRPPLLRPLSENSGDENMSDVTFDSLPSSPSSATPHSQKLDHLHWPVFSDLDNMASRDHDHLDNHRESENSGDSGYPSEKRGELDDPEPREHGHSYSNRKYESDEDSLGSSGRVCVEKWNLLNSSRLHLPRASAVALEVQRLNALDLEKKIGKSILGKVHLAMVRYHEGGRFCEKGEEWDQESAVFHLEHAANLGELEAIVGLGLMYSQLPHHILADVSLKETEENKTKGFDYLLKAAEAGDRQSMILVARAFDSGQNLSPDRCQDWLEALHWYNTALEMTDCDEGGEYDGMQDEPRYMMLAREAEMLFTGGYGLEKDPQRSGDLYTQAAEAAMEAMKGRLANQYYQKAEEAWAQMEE
inactive: [7] 0.021 | [16] 0.031 | [17] -0.062 | [20] -0.017 | [3] -0.014 | [4] -0.044 | [10] 0.4 | [5] 0.13 | [15] -0.208
active: [19] -0.896

DNAL1 (UniProt Q4LDG9)
UniProt Q4LDG9, sequence (Q4LDG9 whole entry, looked up): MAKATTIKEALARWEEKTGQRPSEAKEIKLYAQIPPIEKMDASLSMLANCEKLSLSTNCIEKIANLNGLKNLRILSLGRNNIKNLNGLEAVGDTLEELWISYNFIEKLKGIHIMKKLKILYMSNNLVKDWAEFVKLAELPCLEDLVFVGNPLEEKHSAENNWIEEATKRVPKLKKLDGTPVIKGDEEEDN
inactive: [6] 0.009 | [7] 0.024 | [8] -0.098 | [9] -0.035 | [4] 0.011 | [10] 0.025 | [11] -0.013 | [13] -0.102 | [14] -0.067 | [15] -0.082

DDX46, A0A0C4DG89
inactive: [16] -0.083 | [18] 0.261 | [19] 0.032 | [4] -0.009

EIF2AK3 (UniProt Q9NZJ5)
inactive: [6] 0.135 | [7] -0.06 | [8] -0.039 | [16] -0.141 | [17] 0.201 | [18] -0.161 | [19] 0.078 | [20] 0.146 | [3] -0.233 | [9] -0.062 | [4] 0.181 | [10] 0.109 | [11] 0.031 | [5] -0.113 | [12] -0.359 | [13] 0.188 | [14] 0.032

DNAJB1 (UniProt M0R128)
inactive: [7] -0.062 | [10] -0.018 | [12] -0.082

EGR1 (UniProt P18146)
UniProt P18146, sequence (P18146 whole entry, looked up): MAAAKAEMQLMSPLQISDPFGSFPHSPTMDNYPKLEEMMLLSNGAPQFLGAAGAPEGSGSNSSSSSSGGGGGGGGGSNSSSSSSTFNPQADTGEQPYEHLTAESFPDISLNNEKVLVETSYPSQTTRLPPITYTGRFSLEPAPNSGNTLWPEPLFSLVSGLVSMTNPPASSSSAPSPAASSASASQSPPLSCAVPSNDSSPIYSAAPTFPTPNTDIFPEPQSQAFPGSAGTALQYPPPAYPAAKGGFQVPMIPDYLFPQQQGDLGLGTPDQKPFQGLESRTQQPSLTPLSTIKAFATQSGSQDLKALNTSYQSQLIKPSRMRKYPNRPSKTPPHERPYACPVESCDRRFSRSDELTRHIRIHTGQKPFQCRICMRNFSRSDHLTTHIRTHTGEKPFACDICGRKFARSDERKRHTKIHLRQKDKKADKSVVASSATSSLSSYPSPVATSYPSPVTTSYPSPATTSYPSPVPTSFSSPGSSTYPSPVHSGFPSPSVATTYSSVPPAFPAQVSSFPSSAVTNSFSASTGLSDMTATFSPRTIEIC
inactive: [1] 0.463 | [7] 0.125 | [8] 0.164 | [16] -0.54 | [17] -0.24 | [18] -0.183 | [19] 0.079 | [20] 0.067 | [3] -0.362 | [2] 0.063 | [4] 0.259 | [10] -0.518 | [5] -0.536 | [12] -0.131 | [15] 0.36

EIF4G1 (UniProt Q04637)
UniProt Q04637, sequence (Q04637 whole entry, looked up): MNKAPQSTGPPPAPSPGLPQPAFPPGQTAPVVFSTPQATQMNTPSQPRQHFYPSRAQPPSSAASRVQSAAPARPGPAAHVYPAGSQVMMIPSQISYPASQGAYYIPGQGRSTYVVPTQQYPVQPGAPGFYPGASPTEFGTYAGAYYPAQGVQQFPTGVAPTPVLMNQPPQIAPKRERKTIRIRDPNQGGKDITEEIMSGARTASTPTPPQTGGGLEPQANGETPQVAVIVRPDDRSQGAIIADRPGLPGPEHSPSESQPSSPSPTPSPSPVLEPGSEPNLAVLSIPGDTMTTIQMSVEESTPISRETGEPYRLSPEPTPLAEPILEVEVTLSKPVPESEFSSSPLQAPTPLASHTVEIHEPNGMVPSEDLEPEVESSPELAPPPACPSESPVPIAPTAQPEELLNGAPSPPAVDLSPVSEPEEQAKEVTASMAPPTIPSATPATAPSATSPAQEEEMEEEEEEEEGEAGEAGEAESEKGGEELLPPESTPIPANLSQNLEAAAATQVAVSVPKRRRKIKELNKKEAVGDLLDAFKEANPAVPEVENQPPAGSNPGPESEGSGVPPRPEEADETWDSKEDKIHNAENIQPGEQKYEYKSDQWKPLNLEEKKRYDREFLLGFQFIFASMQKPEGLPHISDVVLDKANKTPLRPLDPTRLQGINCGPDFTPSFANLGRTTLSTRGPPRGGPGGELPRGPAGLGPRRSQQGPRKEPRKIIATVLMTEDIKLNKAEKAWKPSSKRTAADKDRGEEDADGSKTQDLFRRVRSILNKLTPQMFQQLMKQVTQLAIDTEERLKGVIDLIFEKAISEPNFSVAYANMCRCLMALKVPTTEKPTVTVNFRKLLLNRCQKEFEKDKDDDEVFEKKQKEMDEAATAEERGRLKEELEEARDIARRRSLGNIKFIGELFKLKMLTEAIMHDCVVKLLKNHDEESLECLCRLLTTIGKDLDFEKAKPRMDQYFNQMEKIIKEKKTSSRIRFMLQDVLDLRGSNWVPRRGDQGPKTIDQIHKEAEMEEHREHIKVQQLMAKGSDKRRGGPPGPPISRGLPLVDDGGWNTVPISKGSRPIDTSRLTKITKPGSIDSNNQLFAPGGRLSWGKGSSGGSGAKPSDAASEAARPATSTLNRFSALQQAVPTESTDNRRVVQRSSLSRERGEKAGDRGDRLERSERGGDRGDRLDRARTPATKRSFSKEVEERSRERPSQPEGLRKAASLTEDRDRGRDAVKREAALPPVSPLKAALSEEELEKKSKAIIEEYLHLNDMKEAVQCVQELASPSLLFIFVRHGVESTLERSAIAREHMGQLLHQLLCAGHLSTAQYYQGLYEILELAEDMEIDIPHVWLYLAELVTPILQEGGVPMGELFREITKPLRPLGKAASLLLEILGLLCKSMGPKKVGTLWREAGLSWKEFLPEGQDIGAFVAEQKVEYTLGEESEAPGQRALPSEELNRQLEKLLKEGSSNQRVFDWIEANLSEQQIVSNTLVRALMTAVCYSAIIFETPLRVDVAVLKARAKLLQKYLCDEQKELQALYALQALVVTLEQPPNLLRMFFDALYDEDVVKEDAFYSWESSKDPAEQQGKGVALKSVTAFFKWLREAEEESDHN
inactive: [7] -0.118 | [8] 0.071 | [3] -0.307 | [10] 0.184 | [11] -0.111 | [5] -0.082 | [12] -0.051 | [13] 0.227

DDX11 (UniProt Q96FC9)
inactive: [6] -0.069 | [1] 0.144 | [8] -0.05 | [16] 0.088 | [17] 0.047 | [18] -0.009 | [20] -0.045 | [2] 0.02 | [9] -0.01 | [4] -0.144 | [11] 0.05 | [12] -0.068 | [13] 0.015 | [14] 0.224 | [15] 0.012
active: [19] 0.437

DENND1A isoform 6 (UniProt Q8TEH3)
inactive: [6] 0.154 | [17] -0.18 | [20] 0.06 | [9] -0.231 | [12] -0.093 | [14] 0.374

From the supplement of paper PMC10849652
